Structures are written as SMILES. Where “and” joins values, the source holds several entries; their conditions need not be identical. Identical values can stand only once. Out of some 77,000 compounds screened, about 4,600 (6%) were called active. Not shown: some 1% with an inconclusive outcome.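 How the source made its calls: active means mean inhibition above about 93%, with at least 55% of replicates each passing it (limit read from the data, passing the limit was not always enough); inconclusive means only one of those two conditions holds; inactive means neither condition holds.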 Only a selection was taken, and actives are over-represented in it overall.

The assay is described as follows: growth inhibition of T. cruzi in host fibroblasts – cell-based, beta-gal Tulahuen parasites, NIH3T3 host, luminescence, primary screen (AID 624255). The note with it: T. cruzi beta-gal in NIH3T3, GalScreen luminescence, 90 h; at 8.34 µM; stronger effect = higher value.
For the compound `COc1cccc(S(=O)(=O)N[C@@H]2CC[C@@H](CCNC(=O)Cc3ccncc3)O[C@H]2CO)c1`, the inhibition (commonly the drop in the measured response relative to a control, in per cent) was 80.6% (inactive).

Consider `CC(C)CC#Cc1ccc2c(c1)O[C@@H](CN(C)C(=O)Nc1ccccc1F)[C@@H](C)CN([C@@H](C)CO)S2(=O)=O`, for which the inhibition was 83.3% (inactive).

Turning to `O=C(NCC1CC1)[C@@H]1[C@@H](CO)[C@@H]2Cn3c(ccc(-c4ccncc4)c3=O)[C@H]1N2Cc1nccs1`, the inhibition was 32.5% (inactive).

As for `CO[C@@H]1CN(C)C(=O)c2cc(NC(=O)C3CC3)ccc2OC[C@@H](C)N(C(=O)NC(C)C)C[C@@H]1C`, the inhibition is 72% (inactive).

Consider `COc1ccc(NC(=O)N(C)C[C@@H]2Oc3c(NC(=O)NC4CCCCC4)cccc3C(=O)N([C@@H](C)CO)C[C@@H]2C)cc1`, for which the inhibition was 99.3% (active).

On to `C[C@@H]1CCCCO[C@H](CN(C)S(=O)(=O)c2ccc(Cl)cc2)[C@H](C)CN([C@@H](C)CO)C(=O)c2cc(NS(=O)(=O)c3cccs3)ccc2O1`, for which the inhibition is 110% (active).

Regarding `COc1cccc(S(=O)(=O)Nc2ccc3c(c2)[C@@H]2C[C@@H](CC(=O)NCc4ccc(Cl)cc4)O[C@H](CO)[C@@H]2O3)c1`, the inhibition was 32.2% (inactive).

For the compound `C[C@@H](O)C#Cc1ccc([C@@H]2[C@H]3CN(C(=O)c4ccc5c(c4)OCO5)CCCCN3[C@H]2CO)cc1`, the inhibition is 71.8% (inactive).

For `C[C@@H]1CN([C@@H](C)CO)S(=O)(=O)c2ccc(C#CCN(C)C)cc2O[C@@H]1CN(C)CC1CC1`, the inhibition is -40.3% (inactive).

Turning to `N#C[C@H]1N[C@H](CO)[C@@H]1c1ccc(C#Cc2ccccc2F)cc1`, the inhibition is 24.3% (inactive).

For the compound `CN(C)CC(=O)N1CCCCN2[C@@H](CO)[C@H](c3ccc(-c4cccnc4)cc3)[C@@H]2C1`, the inhibition was 73.9% (inactive).

For `C[C@@H]1CCCCO[C@@H](CN(C)Cc2ccc(C(=O)O)cc2)[C@H](C)CN([C@@H](C)CO)C(=O)c2cc(NC(=O)C3CCCCC3)ccc2O1`, the inhibition is -8.6% (inactive).

Turning to `O=C(C[C@@H]1C[C@H]2c3cc(NC(=O)CC4CC4)ccc3O[C@H]2[C@@H](CO)O1)NCc1ccc2c(c1)OCO2`, the inhibition is 30.3% (inactive).

Consider `C[C@@H]1CN([C@H](C)CO)S(=O)(=O)c2ccc(-c3ccccc3)cc2O[C@@H]1CN(C)C(=O)C1CC1`, for which the inhibition was 84.2% (inactive).

Turning to `CO[C@@H]1CN(C)C(=O)c2cc(NC(=O)c3cccc(F)c3)ccc2OC[C@H](C)N(C)C[C@@H]1C`, the inhibition was 13.5% (inactive).

`Cc1ccc(S(=O)(=O)N(C)C[C@H]2OCCCC[C@H](C)Oc3ccc(NS(=O)(=O)c4c(C)noc4C)cc3C(=O)N([C@H](C)CO)C[C@@H]2C)cc1`: the inhibition is -43.8% (inactive).

`C[C@H](O)C#Cc1ccc2c(c1)O[C@@H](CN(C)Cc1cncnc1)[C@H](C)CN([C@H](C)CO)S2(=O)=O`: the inhibition is -5.8% (inactive).

Regarding `Cc1ccccc1-c1ccc([C@@H]2[C@H](CO)N3CCCCN(S(=O)(=O)c4ccc(F)cc4)C[C@@H]23)cc1`, the inhibition is 112% (active).

As for `COc1ccc(NC(=O)N(C)C[C@@H]2OCCCC[C@H](C)Oc3ccc(NS(=O)(=O)c4c(C)noc4C)cc3C(=O)N([C@@H](C)CO)C[C@@H]2C)cc1`, the inhibition is 52.5% (inactive).

For `C[C@H](CO)N1C[C@H](C)[C@@H](CN(C)C(=O)Nc2ccc3c(c2)OCO3)OCCCC[C@H](C)Oc2ccc(NC(=O)Nc3ccc(F)cc3)cc2C1=O`, the inhibition was -31.4% (inactive).

Consider `OC[C@H]1[C@@H](c2ccc(/C=C/c3ccccc3)cc2)[C@H]2CN(Cc3cccnc3)CCCCN21`, for which the inhibition is 23.4% (inactive).

Turning to `CCCNC(=O)N1[C@H](C#N)[C@@H](c2ccc(C3=CCCC3)cc2)[C@H]1CO`, the inhibition is -28.9% (inactive).

With `COCC(=O)N1[C@H](CO)[C@@H](c2ccc(C#Cc3ccccc3F)cc2)[C@@H]1C#N`, the inhibition was 97.7% (active).

Take `CC(C)(O)C#Cc1ccc([C@H]2[C@H]3CN(C(=O)c4ccncc4)CCCCN3[C@H]2CO)cc1`: the inhibition was 22% (inactive).

As to `CCCNC(=O)Nc1ccc2c(c1)C(=O)N(C)[C@H]1CC[C@H](CC(=O)NC3CCC3)O[C@H]1CO2`, the inhibition is 57.7% (inactive).

In the case of `CC(C)(C)[S@](=O)N1Cc2cc(C(=O)N3CCCCC3)nc(-c3cccc(-c4ccccc4F)c3)c2[C@@H]1CCO`, the inhibition was 23.3% (inactive).

On to `OC[C@@H]1[C@@H](c2ccc(-c3ccccc3F)cc2)[C@@H]2CN(Cc3cncnc3)CCCCN12`, for which the inhibition is 74.2% (inactive).

With `C[C@@H]1CN([C@@H](C)CO)S(=O)(=O)c2ccc(C#Cc3ccccc3)cc2O[C@@H]1CN(C)C(=O)Nc1ccccc1`, the inhibition was 113% (active).

With `CC(=O)N1[C@H](CO)[C@@H](c2ccc(-c3ccccc3)cc2)[C@H]1CNC(=O)C1CC1`, the inhibition is -18% (inactive).

In the case of `C[C@H](CO)N1C[C@H](C)[C@@H](CN(C)C(=O)c2ccncc2)Oc2ncc(-c3ccncc3)cc2C1=O`, the inhibition was 4.66% (inactive).

Consider `CC(=O)N1[C@@H](CO)[C@H](c2ccccc2)[C@@H]1CN(C(=O)c1ccccc1)C(C)C`, for which the inhibition was 26.7% (inactive).

As for `COCC#Cc1ccc2c(c1)O[C@@H](CN(C)Cc1cccnc1)[C@@H](C)CN([C@H](C)CO)S2(=O)=O`, the inhibition was 70% (inactive).

Regarding `CCCN1[C@H](C(=O)NC2Cc3ccccc3C2)[C@@H](CO)[C@@H]2Cn3c(cccc3=O)[C@@H]21`, the inhibition is -19.6% (inactive).

Regarding `COCC#Cc1ccc([C@H]2[C@H](CO)N3CCCCN(Cc4ccncc4)C[C@@H]23)cc1`, the inhibition is 37.4% (inactive).

With `COc1ccc(C#Cc2cnc3c(c2)C(=O)N([C@H](C)CO)C[C@H](C)[C@H](CN(C)S(=O)(=O)c2ccc(F)cc2)O3)cc1OC`, the inhibition was 104% (inactive).

On to `C[C@@H]1CCCCO[C@H](CN(C)C(=O)c2ccccc2)[C@H](C)CN([C@H](C)CO)C(=O)c2cc(N(C)C)ccc2O1`, for which the inhibition was 91.3% (inactive).

Turning to `CCCN1C[C@H](C)[C@H](OC)CN(C)C(=O)c2cc(NC(=O)C3CCOCC3)ccc2OC[C@@H]1C`, the inhibition is -22.2% (inactive).

In the case of `CO[C@@H]1CN(C)C(=O)c2ccc(NS(=O)(=O)c3ccc(C)cc3)cc2OC[C@@H](C)N(Cc2nccs2)C[C@H]1C`, the inhibition was 41.1% (inactive).

With `C/C=C/c1ccc([C@@H]2[C@@H](CO)N(C(C)=O)[C@H]2CN(C)C(=O)CN(C)C)cc1`, the inhibition is -6.45% (inactive).

In the case of `Cc1noc(C)c1NC(=O)N(C)C[C@H]1OCCCC[C@H](C)Oc2ccc(NC(=O)Nc3ccccc3)cc2C(=O)N([C@H](C)CO)C[C@@H]1C`, the inhibition was -11.2% (inactive).

Turning to `CN1c2ccc(-c3cccc(C#N)c3)cc2[C@H]2[C@H](CCN2S(=O)(=O)c2cccc(F)c2)[C@@H]1CO`, the inhibition was 41.7% (inactive).

With `O=C([C@@H]1[C@@H](CO)[C@@H]2Cn3c(ccc(-c4ccccc4F)c3=O)[C@H]1N2C(=O)C1CCC1)N1CCCCC1`, the inhibition is -49% (inactive).

For the compound `COC(=O)C[C@@H]1CC[C@@H]2[C@H](COc3ccc(NS(=O)(=O)c4ccccc4F)cc3C(=O)N2C)O1`, the inhibition is 27.2% (inactive).

Turning to `O=C(C1CCC1)N1C[C@H]2[C@@H](c3ccccc31)[C@@H](CO)N2C(=O)c1ccccc1F`, the inhibition is 5.17% (inactive).

As for `C[C@@H]1CN([C@@H](C)CO)S(=O)(=O)c2ccc(C#Cc3ccc(F)cc3)cc2O[C@@H]1CN(C)CC1CC1`, the inhibition was 11.3% (inactive).

Take `C[C@H](O)C#Cc1ccc2c(c1)O[C@@H](CN(C)C(=O)C1CC1)[C@H](C)CN([C@H](C)CO)S2(=O)=O`: the inhibition is -20.8% (inactive).

As for `O=S(=O)(N[C@@H]1CC[C@H](CCn2cc(-c3ccccc3F)nn2)O[C@H]1CO)c1ccc(F)cc1`, the inhibition is 41.8% (inactive).

For the compound `C[C@H]1CN([C@@H](C)CO)C(=O)Cc2cc(NS(=O)(=O)c3ccccc3)ccc2O[C@H]1CN(C)Cc1ccc(C(=O)Nc2ccccc2N)cc1`, the inhibition is 48% (inactive).

Consider `O=C(NCc1ccccc1Cl)[C@H]1[C@H](CO)[C@H]2Cn3c(cccc3=O)[C@H]2N1C(=O)C1CCC1`, for which the inhibition was 19.3% (inactive).

As for `C[C@@H]1CCCCO[C@H](CN(C)C(=O)NC2CCCCC2)[C@H](C)CN([C@@H](C)CO)C(=O)c2cc(NC(=O)Nc3ccc(F)cc3)ccc2O1`, the inhibition is 93.1% (inactive).

Consider `COc1ccc(-c2cnc3c(c2)C(=O)N([C@H](C)CO)C[C@@H](C)[C@H](CN(C)Cc2ccccc2)O3)cc1`, for which the inhibition was 19.2% (inactive) and 75.6% (inactive).

`COc1ccc(S(=O)(=O)N(C)C[C@@H]2OCCCC[C@H](C)Oc3ccc(NC(=O)Nc4ccccc4)cc3C(=O)N([C@@H](C)CO)C[C@H]2C)cc1`: the inhibition was 37.1% (inactive).

Consider `C[C@@H]1CN([C@@H](C)CO)C(=O)CCCn2nncc2CO[C@@H]1CN(C)Cc1ccccc1`, for which the inhibition was -1.5% (inactive).

`COc1ccc(-c2ccc([C@H]3[C@H]4CN(C(=O)c5ccc6c(c5)OCO6)CCCCN4[C@H]3CO)cc2)cc1`: the inhibition is 117% (active).

On to `O=C(Nc1cc(Cl)cc(Cl)c1)N[C@H]1CC[C@@H](CCNS(=O)(=O)c2cccc(F)c2)O[C@H]1CO`, for which the inhibition is 117% (active).

For the compound `CC(C)NC(=O)N(C)C[C@@H]1OCCCC[C@@H](C)Oc2ccc(NC(=O)c3ccccc3)cc2C(=O)N([C@@H](C)CO)C[C@H]1C`, the inhibition is 30.5% (inactive).

As to `COc1ccccc1NC(=O)N1CCCCN2[C@@H](CO)[C@@H](c3ccc(C#Cc4ccccc4)cc3)[C@@H]2C1`, the inhibition was 94.4% (inactive).

On to `CC(C)CC#Cc1cnc2c(c1)C(=O)N([C@H](C)CO)C[C@H](C)[C@H](CN(C)CC1CCOCC1)O2`, for which the inhibition was 60.8% (inactive).

Consider `C[C@@H]1CN([C@@H](C)CO)S(=O)(=O)c2ccc(C#Cc3ccc(F)cc3)cc2O[C@H]1CN(C)S(C)(=O)=O`, for which the inhibition is 113% (active).

Take `C[C@@H]1CN([C@@H](C)CO)C(=O)c2cc(NC(=O)Nc3ccc4c(c3)OCO4)ccc2O[C@@H](C)CCCCO[C@H]1CN(C)C(=O)Nc1ccc(C(F)(F)F)cc1`: the inhibition is 105% (active).

Consider `C[C@H]1CN([C@@H](C)CO)S(=O)(=O)c2ccc(C3=CCCCC3)cc2O[C@@H]1CN(C)Cc1ccccc1`, for which the inhibition was 117% (active).

Turning to `C[C@H](CO)N1C[C@H](C)[C@H](CN(C)C(=O)CCC(F)(F)F)OCCCC[C@H](C)Oc2ccc(NS(C)(=O)=O)cc2C1=O`, the inhibition was -3.61% (inactive).

Turning to `O=C(C[C@H]1CC[C@H](NC(=O)c2ccc3c(c2)OCO3)[C@H](CO)O1)NCc1ccc(Oc2ccccc2)cc1`, the inhibition was -47.4% (inactive).

As to `COc1cccc(S(=O)(=O)N[C@H]2CC[C@@H](CCN)O[C@H]2CO)c1`, the inhibition is 59% (inactive).

`O=C(C[C@@H]1C=C[C@H](NC(=O)Nc2ccc3c(c2)OCO3)[C@H](CO)O1)NCc1ccccc1`: the inhibition is 17.2% (inactive).

With `Cc1noc(C)c1S(=O)(=O)N(C)C[C@H]1Oc2ccc(N(C)C)cc2CC(=O)N([C@H](C)CO)C[C@@H]1C`, the inhibition was 97.3% (active).

`COCC(=O)N(C)C[C@@H]1Oc2ncc(C#Cc3ccccc3OC)cc2C(=O)N([C@@H](C)CO)C[C@H]1C`: the inhibition was 113% (active).

For the compound `N#Cc1ccc(-c2ccc3c(c2)[C@@H]2[C@@H](CCN2C(=O)Cc2ccncc2)[C@@H](CO)N3)cc1`, the inhibition is 108% (active).

The record behind these values is PubChem BioAssay AID624255 (Broad Institute, 2012).
